From PubChem BioAssay
KDM4E inh = JMJD2E (human) inhibition | B2RXH2 | Potency, µM (series often up to 57.1 µM), usual class: inhibitors | actives 1.6% (n = 230,000) | JMJD2E catalytic domain, FDH-coupled NADH fluorescence (FDH is formaldehyde dehydrogenase); further: nearly all actives have a fitted effect of over 50% in size
Target sequence (B2RXH2 1-337 limits assumed): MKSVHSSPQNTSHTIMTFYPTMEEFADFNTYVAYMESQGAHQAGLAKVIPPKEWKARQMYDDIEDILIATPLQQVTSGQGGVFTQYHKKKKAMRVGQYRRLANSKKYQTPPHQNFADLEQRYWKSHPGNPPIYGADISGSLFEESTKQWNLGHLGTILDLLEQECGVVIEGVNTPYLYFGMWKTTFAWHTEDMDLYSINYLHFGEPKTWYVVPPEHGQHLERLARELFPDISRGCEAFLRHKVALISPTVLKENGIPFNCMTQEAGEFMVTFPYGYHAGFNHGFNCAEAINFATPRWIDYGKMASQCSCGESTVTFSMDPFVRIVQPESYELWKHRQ
CtBP-E1A blk = inhibitors of CtBP/E1A interaction; AlphaScreen GST-E1A/His-CtBP binding, 1536-well; stronger effect = lower value; activity change, % (concentration not given with the values); actives 0.49% (n = 340,000)
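Homogeneous bead-based format: GST-tagged E1A captured on glutathione donor beads, His-tagged CtBP on nickel acceptor beads; compounds precede bead addition by 2 h at 37 °C.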
Six1-Eya2 blk = blocks human Six1 binding to Eya2; AlphaScreen GST-Six1/His-Eya2 binding, biochemical; stronger effect = lower value; activity change, % (concentration not given with the values); actives 0.56% (n = 360,000)
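GST-Six1 + His-Eya2 (5X stock: 250/500 nM); Tris pH 8.0, 300 mM NaCl, 0.05% BSA, 0.02% Tween 20; GSH donor/Ni acceptor beads; 1 h 37 °C dark; AlphaScreen readout.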
L3MBTL1 block = inhibitors of human L3MBTL1. actives 0.66% (n = 230,000). Potency, µM (highest dose often 57.1 µM), most hits filed as inhibitors. AlphaScreen L3MBTL1–H3K9me1 peptide binding. Q9Y468. AID 485360; active means well fitted inhibition curve with a large enough effect; inconclusive means small, poorly fitted or top-dose-only effect; inactive means no such curve, though single readings can be large or run the other way; further: nearly all actives have a fitted effect of over 60% in size
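Read-out is AlphaScreen signal from streptavidin donor and nickel chelate acceptor beads (10 ug/mL final each) bridging L3MBTL1 (50 nM) and biotinylated K9-monomethylated H3(1-15) peptide (75 nM), after 30 min compound exposure at room temperature.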
Hits are given with their value; - = inactive; ? = inconclusive; . = not tested or not shown; ! = not active in a repeat; [ ] = another dose, or the depositor's remark. The sample as a whole holds a higher share of hits than the screen did. Unless noted, no stated cut-off is given here; in the data, active means activity change below about -65%; inconclusive means mostly about -30% to -63%; inactive means weaker than that.

SMILES	KDM4E inh	CtBP-E1A blk	Six1-Eya2 blk	L3MBTL1 block
Oc1c(CN2CCCCC2)cc(Br)c2cccnc12	?	-92	-91	?
Cc1cccc(/C=N/NC(=O)Cc2ccc(Cl)cc2)c1O	.	.	-	-
Cc1cc(C)c(S(=O)(=O)/N=C2\C=C(Nc3ccc(C(=O)O)cc3)C(=O)c3ccccc32)c(C)c1	.	-72	?	.
COc1ccc2c(c1)O[C@H](c1ccc3c(c1)OCO3)[C@@H](OC(=O)NCc1ccco1)C2=O	-	.	.	.
Oc1ccc(CN2CCN(Cc3ccccc3)CC2)c2cccnc12	-	-98	-93	-
O=C(NO)c1ccccc1O	10µM	-	-	-
O=C(CCCCCNC(=O)c1ccccc1)N/N=C/c1ccccc1O	25µM	?	-	-
O=C(c1ccco1)N(c1ccccn1)c1ccccn1	-	-	-	.
O=C1/C(=C/C=C/c2ccco2)SC(=S)N1c1ccc(O)cc1	14µM	?	?	4.5µM
CCN(CC)c1ccc(NC(=O)c2cc(Cl)ccc2OC)cc1	-	?	-66	.
O=C(Nc1cc(C(F)(F)F)ccc1N1CCOCC1)c1cccc(S(=O)(=O)N2CCOCC2)c1	.	-	-	.
CCCCCCc1nc(C(N)=O)c2[nH]c(=O)n(-c3ccccc3F)c2n1	.	.	-	.
O=C(NC(=S)Nc1ccc(N2CCCCC2)cc1)c1cccs1	-	?	-67.1	?
O=C(N/N=C/c1ccc(-c2ccccc2C(=O)O)o1)c1cccs1	-	-	-	25µM
Cc1ccc(S(=O)(=O)NC(=O)O[C@@H]2C(=O)c3cc(Br)ccc3O[C@H]2c2ccc3c(c2)OCO3)cc1	-	.	.	.
O=S(=O)(c1cc(O)ccc1O)c1cccc2c(S(=O)(=O)c3cc(O)ccc3O)cccc12	.	-	?	3.2µM
CC(=O)Nc1ccc(C(=O)N/N=C/c2cc(Br)cc(Br)c2O)cc1	-	?	-65	-
CCCCOP(=O)(c1ccc(N(C)C)cc1)C(O)c1cccnc1 (stereo not drawn)	-	-	-	-
CCC(C)NC(=O)CSc1nc2n[nH]c(C)c2c(=N)n1-c1ccc(OC)cc1 (stereo not drawn)	?	-85	-74	-
Cc1occc1C(=O)N/N=C/c1c(O)ccc2ccccc12	.	-	-	.
COc1ccc(CCNC(=O)c2ccc3nc(-c4ccco4)c(-c4ccco4)nc3c2)cc1OC	13µM	?	?	?
Cc1cccc(C)c1OCc1cn(CC(=O)c2ccc(O)cc2)nn1	.	-	-	.
COc1ccc(NC(=O)Cn2cnc3c(nnn3-c3ccc(C)cc3)c2=O)cc1	-	.	.	-
CC(C)Nc1nnc(SCC(=O)Nc2ccc3c(c2)C(=O)c2ccccc2C3=O)s1	-	-	-74	?
COc1ccc(C(=O)Nc2ccccc2C(=O)Nc2ccccc2C(=O)O)cc1	.	-77	-66	-[2.29 µM]
SMILES	KDM4E inh	CtBP-E1A blk	Six1-Eya2 blk	L3MBTL1 block
COC(=O)CCC(=O)OC1(C)C(=O)C=C2C=C(C3CC3)N(C3CCCCC3)C=C2C1=O (stereo not drawn)	15.8µM!	-	-	.
C/C(=N\NC(=O)CN(c1ccccc1)S(C)(=O)=O)c1ccccc1O	18µM	-	-	-
COc1ccc(/C=N/NC(=O)C(=O)Nc2ccccn2)cc1OC	-	-	-	-
COc1ccc(N(CC(=O)NCCSCc2ccco2)S(=O)(=O)c2ccccc2)cc1Cl	.	-	-	.
COc1ccc2ccccc2c1/C=N\NC(=O)c1cccnc1	.	-	-	.
CN(C)c1ccc(N=Nc2ccccc2Br)cc1	.	-89.9	-86.6	.
CC(C)(C)C(=O)Cn1ncc(Cl)c(Cl)c1=O	-	.	-	-
O=C(O)c1ccccc1NC(c1ccccc1)c1ccc2cccnc2c1O (stereo not drawn)	.	-	-84	.
O=C(CCSc1ccccc1)NNC(=O)c1ccccc1F	.	-	-	-
COc1cc(/C=N/N(CCO)C2=NS(=O)(=O)c3ccccc32)cc(OC)c1OC	.	-90	-66	.
O=C(Cc1cccs1)Nc1ccc(F)c(S(=O)(=O)N2CCOCC2)c1	.	.	-	-
COc1cccc([C@@H]2Oc3ccc(OC)cc3C[C@H]2O)c1	-	.	.	.
CCCCC/C=C\C/C=C\CCCCCCCC(=O)NCCCC(=O)O	-	.	.	.
CC(C)(C)NC(=S)N/N=C/c1cc(Br)c(O)c(Br)c1	?	.	-	-
CN(C)CCOC(=O)c1ccc2[nH]c3c(c2c1)CSCC3	-	-	-	.
CC(C)(O)c1cc2ccc(C#CCCN3C(=O)c4ccccc4C3=O)cc2c(=O)o1	.	-	-	-
Cc1ccc(-c2csc3ncn(CC#N)c(=O)c23)cc1	-	-	-	-
CN(/N=C/c1ccncc1)C1=NS(=O)(=O)c2ccccc21	-	-86	-88	-
COc1ccc(C(=O)OCC(=O)N2CCc3ccccc3C2)cc1OC	.	-	-	-
Nc1nonc1-n1nnc(C(=O)N/N=C/c2cc(Br)ccc2O)c1CNc1ccccc1	.	-	-	.
COc1cc(/C=C/C(=O)CC(=O)/C=C/c2ccc(O)c(OC)c2)ccc1O	35µM	-	-	-
CN(C)c1ccc(/C=C/C=C2/SC(=S)N(c3ccccc3)C2=O)cc1	-	-66	-69	4.5µM
O=C(N/N=C/c1ccc(-c2ccccc2[N+](=O)[O-])o1)c1cncc(Br)c1	-	-66	-78	-
Cn1nnnc1N=N/C(=N/Nc1ccccc1)c1ccccc1	?	-	-	2.8µM
CC(=O)[C@H]1CC[C@@H]2[C@H]3CC=C4C[C@@H](O)CC[C@]4(C)[C@H]3CC[C@]12C	-	.	.	.
SMILES	KDM4E inh	CtBP-E1A blk	Six1-Eya2 blk	L3MBTL1 block
Oc1ccc(/C=N/N=C/c2ccc(O)cc2)cc1	-	-	-	-
C[C@H](NC(=O)[C@@H]1CCCN1C(=O)[C@@H]1CCCN1C(=O)OC(C)(C)C)c1ccccc1	.	-	-	.
O=C(Oc1ccc[nH]c1=O)c1ccc(F)cc1	.	-	-	.
COC(=O)[C@@]1(Cc2ccc(F)cc2)[C@H]2c3cc(C(=O)N4CCCC4)n(Cc4ccccn4)c3C[C@H]2CN1C(=O)c1ccccc1	-	.	.	.
Cc1[nH]nc2c1C(c1ccco1)C(C#N)=C(N)O2 (stereo not drawn)	-	-	-	-
CC(N)c1csc(Nc2cc(Oc3ccccc3)ncn2)n1 (stereo not drawn)	.	-68	?	.
Cc1ccc(C2CC(=O)NC(SCc3ccccc3)=C2C#N)o1 (stereo not drawn)	-	-	-	18µM
Cc1cccc(-c2nnc(C(C)Nc3cccc(C(=O)NC4CC4)c3)o2)c1 (stereo not drawn)	.	-	-	.
C[C@H]1[C@H]2CC[C@H]3C4CC=C5C[C@@H](N(C)C)CC[C@]5(C)C4CC[C@]23CN1C (stereo partly drawn)	-	.	.	.
C=CC(C)(C)c1[nH]c2ccccc2c1C1=C(O)C(=O)C(c2c[nH]c3c(CC=C(C)C)cccc23)=C(O)C1=O	25µM	.	.	.
Oc1ccc(/C=N/NC(=S)Nc2cccnc2)c(O)c1O	2.24µM	-93.4	-89.4	.
